# Data published in PubChem BioAssay (EPA / NIEHS).
# Records with an inconclusive call do not appear. Activity calls are given as the source filed them. Rule for the calls, unless noted: active = hit-call score of the fitted dose curve at least 0.9, where 1 is the maximum; inconclusive = response in the unintended direction; inactive = score below 0.9.
# Assays:
# [1] = Tanguay_ZF_120hpf_PE_legacy: (Legacy) Oregon State University Tanguay Lab 120 Hour Post-fertilization zebrafish Assay for Pericardial Edema (AID 2283640)
# Method in brief: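 Scoring was binary, by brightfield microscopy at 120 hpf, and skipped where mortality occurred. Wild-type embryos were kept under sealed, foil-covered static exposure at 28C in 0.64% (vol/vol) DMSO.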
# [2] = Tanguay_ZF_120hpf_BRAI_legacy: (Legacy) Oregon State University Tanguay Lab 120 Hour Post-fertilization zebrafish Assay for Brain Malformation (AID 2283641)
# Method in brief: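 Binary brightfield scoring of brain malformation at 120 hpf in Tropical 5D larvae held under static exposure at 28C (0.64% v/v DMSO), non-mortality endpoints skipped if dead. Positive control: 5uM trimethyltin chloride; fit versus DMSO.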
# [3] = Tanguay_ZF_120hpf_SOMI_legacy: (Legacy) Oregon State University Tanguay Lab 120 Hour Post-fertilization zebrafish Assay for Somite Malformation (AID 2283647)
# Method in brief: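 Binary somite-defect scoring at 120 hpf, omitted for embryos that died, in wild-type (Tropical 5D) zebrafish with chorion removed by pronase at 4 hpf; static exposure began 6 hpf, single embryos per well, 28C, 0.64% DMSO; fitted positive versus DMSO.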
# [4] = Tanguay_ZF_120hpf_PFIN_legacy: (Legacy) Oregon State University Tanguay Lab 120 Hour Post-fertilization zebrafish Assay for Pectoral Fin Malformation (AID 2283648);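 note: each larva judged yes or no for fin defect by brightfield with dead larvae skipped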
# Method in brief: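 Binary pectoral fin malformation call at 120 hpf by brightfield microscopy; 5D wild-type zebrafish, chorion removed at 4 hpf, one embryo per well from 6 hpf, static exposure at 28C; DMSO (0.64% final) as baseline.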
# [5] = Tanguay_ZF_120hpf_CFIN_legacy: (Legacy) Oregon State University Tanguay Lab 120 Hour Post-fertilization zebrafish Assay for Caudal Fin Malformation (AID 2283649)
# Method in brief: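 Binary brightfield scoring of caudal fin defects at 120 hpf after static, light-shielded exposure at 28C from 6 hpf. Tropical 5D embryos, chorion removed with pronase at 4 hpf, final DMSO 0.64%.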
# [6] = Tanguay_ZF_120hpf_PIG_legacy: (Legacy) Oregon State University Tanguay Lab 120 Hour Post-fertilization zebrafish Assay for Pigmentation Malformation (AID 2283650)
# Method in brief: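 Brightfield scoring of pigmentation malformation at 120 hpf, recorded as binary present/absent per larva. Exposure: dechorionated 5D wild-type embryos, one per well, static from 6 hpf at 28C, final DMSO 0.64% (vol/vol). Dead embryos not scored.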
# [7] = Tanguay_ZF_120hpf_CIRC_legacy: (Legacy) Oregon State University Tanguay Lab 120 Hour Post-fertilization zebrafish Assay for Circulatory Malformation (AID 2283651)
# Method in brief: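 Embryos are dechorionated at 4 hpf, plated one per well at 6 hpf, then held under static exposure at 28C until 120 hpf. Malformations are recorded as binary calls; mortality excludes other endpoints.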
# [8] = Tanguay_ZF_120hpf_SWIM_legacy: (Legacy) Oregon State University Tanguay Lab 120 Hour Post-fertilization zebrafish Assay for Swim Bladder Malformation (AID 2283654);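 note: swim bladder malformation in each larva scored yes or no under brightfield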
# Method in brief: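 Tropical 5D embryos dechorionated at 4 hpf; 1 embryo/well from 6 hpf; static, sealed, dark exposure at 28C until 120 hpf; final DMSO 0.64%; 5uM trimethyltin chloride positive control; swim bladder defect recorded yes/no; dead embryos not scored.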
# [9] = Tanguay_ZF_120hpf_TRUN_legacy: (Legacy) Oregon State University Tanguay Lab 120 Hour Post-fertilization zebrafish Assay for Truncated Body (AID 2283655)
# Method in brief: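 Binary presence/absence of truncated body is recorded at 120 hpf by brightfield, with non-mortality endpoints skipped after death. Exposure is static from 6 hpf in sealed dark plates at 28C, using dechorionated wild-type zebrafish, 0.64% DMSO.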
# [10] = CCTE_Padilla_ZF_144hpf_TERATOSCORE: (Legacy) CCTE's 144 Hour Post-fertilization zebrafish Assay Teratoscore, Padilla Lab (AID 2283679; active = hit-call score of the fitted dose curve at least 0.9, where 1 is the maximum; inactive = score below 0.9;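 for AC50: zebrafish embryos with chorions exposed by immersion from 6-8 hpf to 5 dpf with daily renewal; teratogenicity score from eye scoring of death hatching and malformations at 144 hpf; higher score means more developmental defects relative to DMSO baseline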)
# Method in brief: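 Larvae scored by eye at 144 hpf for death, hatching and malformations after a day in clean Hanks'. Before that, daily-renewed exposure at 80 uM (0.4% DMSO, 26C) from roughly 6-8 hpf through 5 dpf, 4 embryos per chemical.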
# [11] = Tanguay_ZF_120hpf_NC_legacy: (Legacy) Oregon State University Tanguay Lab 120 Hour Post-fertilization zebrafish Assay for Notochord and Tail Malformation (AID 2283656)
# Method in brief: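 Binary scoring of notochord distortion by brightfield microscopy; embryos dying were not scored. Wild-type Tropical 5D embryos, chorion removed, exposed singly and statically from 6 to 120 hpf, 28C, sealed, 0.64% DMSO.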
# [12] = Tanguay_ZF_120hpf_TR_legacy: (Legacy) Oregon State University Tanguay Lab 120 Hour Post-fertilization zebrafish Assay for Touch Response (AID 2283667)
# Method in brief: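 Binary touch-response call at 120 hpf, analysed as gain of signal versus DMSO baseline. Wild-type 5D larvae, static exposure at 28C, 0.64% DMSO final; 5uM trimethyltin chloride as positive control.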
# [13] = STM_H9_OrnithineISnorm_perc: Stemina devTOX quickPredict H9 human embryonic stem cell (hESC)-based Assay for Ornithine (ORN) Metabolite Biomarker, Normalized (AID 2283712; active = hit-call score of the fitted dose curve at least 0.9, where 1 is the maximum; inactive = score below 0.9;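 note: ornithine released into spent medium during last day measured by mass spectrometry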)
# Method in brief: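 Ornithine secreted by H9 hESCs after 72h compound treatment (daily media/compound renewal) was quantified in final-day media by UPLC-HRMS. Values are isotope-standard-normalized, expressed relative to 0.1% DMSO, fitted in positive direction.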
# [14] = test system: Thyroperoxidase (TPO), gene 54314; assay: CCTE_Simmons_AUR_rTPO: CCTE's Amplex UltraRed Assay for Thyroperoxidase (TPO) Inhibition, Simmons Lab (AID 2283662);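 note: potency for loss of signal meaning inhibition of peroxidase activity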
# Method in brief: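 Rat thyroid microsomal TPO + 25 uM AUR in 200 mM K phosphate; cpd 5 nM–87.5 uM [final], 8 conc, 0.5% DMSO; 300 uM H2O2 starts rxn; 37C dark 30 min; endpoint FI 544/590 nm; n=3.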
# [15] = CCTE_Simmons_CellTiterGLO_HEK293T: Viability Assessment in CCTE's Assays for Thyroperoxidase (TPO) Inhibition, Simmons Lab (AID 2283665)
# Method in brief: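 Cells were seeded overnight, then exposed to an eight-point series up to 87.5 uM final for 24 hours. CellTiter-Glo reagent was added and luminescence read after 20 min, giving ATP-based viability versus DMSO.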
# [16] = read-out: kallikrein-3 (KLK3), KLK3 (gene 354); assay: LTEA_HepaRG_KLK3: Life Technologies and Expression Analysis (LTEA) Assay for kallikrein-3 (KLK3) using HepaRG (AID 2283652; active = hit-call score of the fitted dose curve at least 0.9, where 1 is the maximum; inactive = score below 0.9); details: mRNA level, 48 h; actives raise or lower the signal
# Method in brief: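 KLK3 transcript levels were measured by TaqMan qRT-PCR with normalisation to three housekeeping genes. HepaRG cultures received chemicals for 48 h at up to 100 uM (half-log, 8 points, 0.5% DMSO vehicle), fitted in both directions against DMSO.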
# [17] = read-out: solute carrier (SLC22A6), SLC22A6 (gene 9356); assay: LTEA_HepaRG_SLC22A6: Life Technologies and Expression Analysis (LTEA) Assay for solute carrier (SLC22A6) using HepaRG (AID 2283653; active = hit-call score of the fitted dose curve at least 0.9, where 1 is the maximum; inactive = score below 0.9); details: mRNA level, 48 h; actives raise or lower the signal
# Method in brief: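 SLC22A6 transcript was measured by TaqMan qRT-PCR, normalized to three housekeeping genes, after 48 h duplicate exposure of HepaRG cells (100 uM top, half-log steps, 0.5% DMSO); bidirectional fit against vehicle.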
# [18] = read-out: solute carrier (SLC10A1), SLC10A1 (gene 6554); assay: LTEA_HepaRG_SLC10A1: Life Technologies and Expression Analysis (LTEA) Assay for solute carrier (SLC10A1) using HepaRG (AID 2283657; active = hit-call score of the fitted dose curve at least 0.9, where 1 is the maximum; inactive = score below 0.9); details: mRNA level, 48 h; actives raise or lower the signal
# Method in brief: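 HepaRG, 48 h exposure, 8-pt half-log curve from 100 uM in 0.5% DMSO, duplicates. Read-out: TaqMan qRT-PCR of SLC10A1 mRNA, normalized to three housekeeping genes. Gain/loss fit vs DMSO baseline.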
# [19] = read-out: matrix metalloproteinase-1 (MMP1), MMP1 (gene 4312); assay: LTEA_HepaRG_MMP1: Life Technologies and Expression Analysis (LTEA) Assay for matrix metalloproteinase-1 (MMP1) using HepaRG (AID 2283658; active = hit-call score of the fitted dose curve at least 0.9, where 1 is the maximum; inactive = score below 0.9); details: mRNA level, 48 h; actives raise or lower the signal
# Method in brief: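 qRT-PCR (TaqMan, Fluidigm arrays) of MMP1 transcript, normalized against three housekeeping genes and fitted in both directions relative to 0.5% DMSO vehicle. Human HepaRG cultures received duplicate 48 h exposures across 8 points, highest 100 uM with half-log steps.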
# [20] = read-out: Cytochrome P450 (CYP24A1_1), CYP24A1 (gene 1591); assay: LTEA_HepaRG_CYP24A1_1: Life Technologies and Expression Analysis (LTEA) Assay for Cytochrome P450 (CYP24A1_1) using HepaRG (AID 2283671; active = hit-call score of the fitted dose curve at least 0.9, where 1 is the maximum; inactive = score below 0.9); details: mRNA level, 48 h; actives raise or lower the signal
# Method in brief: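 Readout is CYP24A1 transcript level by qRT-PCR, normalized to three housekeeping genes, with gain or loss of signal fitted against 0.5% DMSO. Human HepaRG cells received compound for 48 h at up to 100 uM.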
compound,measurement,setting,value
CC(C)c1ccc(C(=O)N=C(N)N)cc1S(C)(=O)=O,outcome,[1],inactive
same,outcome,[2],inactive
same,outcome,[3],inactive
same,outcome,[4],inactive
same,outcome,[5],inactive
same,outcome,[6],inactive
same,outcome,[7],inactive
same,outcome,[8],inactive
O=C(O)CCCCC(=O)O,outcome,[1],inactive
same,outcome,[2],inactive
same,outcome,[3],inactive
same,outcome,[4],inactive
same,outcome,[5],inactive
same,outcome,[6],inactive
same,outcome,[7],inactive
same,outcome,[8],inactive
same,outcome,[9],inactive
Oc1ccc2c(c1)OC[C@@H](N1CCC(O)(c3ccc(F)cc3)CC1)[C@H]2O,outcome,[1],inactive
same,outcome,[2],inactive
same,outcome,[3],inactive
same,outcome,[4],inactive
same,outcome,[5],inactive
same,outcome,[6],inactive
same,outcome,[7],inactive
same,outcome,[8],inactive
same,outcome,[9],inactive
same,AC50,[10],1460 nM (active)
Cc1nc(C)nc(N2C[C@@H](C)N(c3ccnc([C@@H](C)O)n3)[C@@H](C)C2)n1,outcome,[1],inactive
same,outcome,[2],inactive
same,outcome,[3],inactive
same,outcome,[4],inactive
same,outcome,[5],inactive
same,outcome,[6],inactive
same,outcome,[7],inactive
same,outcome,[8],inactive
same,outcome,[9],inactive
same,outcome,[11],inactive
same,outcome,[12],inactive
same,AC50,[10],30300 nM (active)
O=C(N[C@@H](Cc1ccccc1)[C@@H](O)C(=O)N1C[C@@H](O)[C@@H](O)C1)c1cc2cc(Cl)ccc2[nH]1,outcome,[1],inactive
same,outcome,[2],inactive
same,outcome,[3],inactive
same,outcome,[4],inactive
same,outcome,[5],inactive
same,outcome,[6],inactive
same,outcome,[7],inactive
same,outcome,[8],inactive
same,outcome,[9],inactive
same,outcome,[12],inactive
Cc1cccc(Nc2cc(Cl)nc(SCC(=O)O)n2)c1C,outcome,[1],inactive
same,outcome,[2],inactive
same,outcome,[3],inactive
same,outcome,[4],inactive
same,outcome,[5],inactive
same,outcome,[6],inactive
same,outcome,[7],inactive
same,outcome,[8],inactive
same,outcome,[11],inactive
same,outcome,[13],inactive
CCCCCC(=O)O,outcome,[1],inactive
same,outcome,[2],inactive
same,outcome,[3],inactive
same,outcome,[4],inactive
same,outcome,[5],inactive
same,outcome,[6],inactive
same,outcome,[7],inactive
same,outcome,[8],inactive
same,outcome,[12],inactive
COc1cc(-c2nc(NC(=O)c3cc4cc(C)cc(C)c4n3CC(=O)O)sc2CCC2CCCCC2)c(OC)cc1Cl,outcome,[1],inactive
same,outcome,[2],inactive
same,outcome,[3],inactive
same,outcome,[4],inactive
same,outcome,[5],inactive
same,outcome,[6],inactive
same,outcome,[7],inactive
same,outcome,[8],inactive
same,outcome,[9],inactive
CC1(C)CC(N=C=O)CC(C)(CN=C=O)C1 (configuration not stated),outcome,[1],inactive
same,outcome,[2],inactive
same,outcome,[3],inactive
same,outcome,[4],inactive
same,outcome,[5],inactive
same,outcome,[6],inactive
same,outcome,[7],inactive
same,outcome,[8],inactive
same,outcome,[12],inactive
same,outcome,[10],inactive
Cc1cc(NC(=O)C(=O)O)cc(C)c1Oc1ccc(O)c2c1CCC2,outcome,[1],inactive
same,AC50,[2],546 nM (active)
same,outcome,[3],inactive
same,AC50,[4],499 nM (active)
same,outcome,[5],inactive
same,AC50,[6],3.39 nM (active)
same,outcome,[7],inactive
same,outcome,[8],inactive
same,AC50,[14],5070 nM (active)
same,outcome,[15],inactive
same,AC50,[10],657 nM (active)
same,outcome,[13],inactive
COCCOC[C@H](CC1(C(=O)NC2CCC(C(=O)O)CC2)CCCC1)C(=O)Oc1ccc2c(c1)CCC2 (some centres not stated),outcome,[1],inactive
same,outcome,[2],inactive
same,outcome,[3],inactive
same,outcome,[4],inactive
same,outcome,[5],inactive
same,outcome,[6],inactive
same,outcome,[7],inactive
same,outcome,[8],inactive
same,outcome,[11],inactive
same,outcome,[12],inactive
CCCCCCCC=O,outcome,[1],inactive
same,outcome,[2],inactive
same,outcome,[3],inactive
same,outcome,[4],inactive
same,outcome,[5],inactive
same,outcome,[6],inactive
same,outcome,[7],inactive
same,outcome,[8],inactive
same,outcome,[11],inactive
same,outcome,[12],inactive
O=C(OCCCCCOC(=O)c1ccccc1)c1ccccc1,outcome,[1],inactive
same,outcome,[2],inactive
same,outcome,[3],inactive
same,outcome,[4],inactive
same,outcome,[5],inactive
same,outcome,[6],inactive
same,outcome,[7],inactive
same,outcome,[8],inactive
same,outcome,[9],inactive
same,outcome,[10],inactive
C=CCc1ccc(O)c(OC)c1,outcome,[1],inactive
same,outcome,[2],inactive
same,outcome,[3],inactive
same,outcome,[4],inactive
same,outcome,[5],inactive
same,outcome,[6],inactive
same,outcome,[7],inactive
same,outcome,[8],inactive
same,outcome,[9],inactive
same,AC50,[14],6160 nM (active)
same,outcome,[15],inactive
same,outcome,[12],inactive
CN1CCCC1=O,outcome,[1],inactive
same,outcome,[2],inactive
same,outcome,[3],inactive
same,outcome,[4],inactive
same,outcome,[5],inactive
same,outcome,[6],inactive
same,outcome,[7],inactive
same,outcome,[16],inactive
same,outcome,[17],inactive
same,outcome,[8],inactive
same,outcome,[9],inactive
same,outcome,[11],inactive
same,outcome,[18],inactive
same,outcome,[19],inactive
same,outcome,[15],inactive
same,outcome,[20],inactive
